Experimental data taken from PubChem BioAssay.
The source made the active and inactive calls. Unless noted, no rule for the calls is given here.

How the values were obtained:
[1] = system: Wnt5a (protein binding on small-molecule microarray); test: small molecules binding Wnt5a protein – biophysical, small-molecule microarray, 635/667 nm fluorescence, primary screen (AID 1142); conditions: 635 nm fluorescence, higher = more signal;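 also: fluorescence read at 667 nm with signal to noise per printed feature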
[2] = ATP-based viability of Huh7 replicon cells – cell-based, CellTiter-Glo luminescence, basal, 48 h, cytotoxicity control for HCV replication inhibitor project, primary screen (AID 1143); conditions: higher = more signal, called active from +8 up or from −8 down;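 also: Huh7 hepatoma cells carrying a hepatitis C replication reporter with no stimulus; test concentration not given here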
[3] = Pseudomonas biofilm growth suppression – PAO1 strain, BacTiter-Glo luminescence, LB-PBS, primary screen (AID 1144); conditions: P. aeruginosa PAO1 biofilm, 12 h, higher = more signal
[4] = basal CRE-LacZ reporter activity in PC12 – cell-based, unstimulated, primary screen (AID 1145); conditions: no forskolin, luminescence, 4.5 h, higher = more signal, called active from +8 up or from −8 down
[5] = forskolin-driven CRE-LacZ activity in PC12 – cell-based, CRE-LacZ reporter, forskolin-stimulated, primary screen (AID 1146); conditions: luminescence, 4.5 h, higher = more signal, called active from +8 up or from −8 down;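 also: PC12 cells with 6xCRE LacZ reporter stimulated by forskolin 10 µM; beta-galactosidase reporter signal reflecting CREB driven transcription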
[6] = target: Streptavidin (Streptomyces avidinii) (UniProt P22629); test: compounds binding control protein streptavidin – biophysical, small-molecule microarray, 635/667 nm fluorescence, artefact control for SMM compound annotation, primary screen (AID 1147); conditions: higher = more signal;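 also: signal reflects streptavidin binding to arrayed compounds as a control protein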
Streptavidin (Streptomyces avidinii), sequence (P22629 whole entry, looked up): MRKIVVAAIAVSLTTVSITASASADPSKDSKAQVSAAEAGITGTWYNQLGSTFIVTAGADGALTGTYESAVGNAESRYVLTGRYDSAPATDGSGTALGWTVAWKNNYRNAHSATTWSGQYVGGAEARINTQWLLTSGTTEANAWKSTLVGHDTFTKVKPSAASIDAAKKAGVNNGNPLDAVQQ

[7] = probe aInhba binding on compound microarray – biochemical, small-molecule microarray, 635/667 nm fluorescence, primary screen (AID 1148); conditions: higher = more signal;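 also: score merges 667nm spot fluorescence with signal-to-noise for antibody binding to printed compounds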
[8] = target: Torsin-1A (Homo sapiens) (UniProt O14656); test: TOR1A wild-type binding on microarray – cell lysate, small-molecule microarray, lysate, 635/667 nm, primary screen (AID 1149); conditions: COS7 hTOR1A-WT lysate, 635 nm fluorescence, higher = more signal
Torsin-1A (Homo sapiens), sequence (O14656 whole entry, looked up): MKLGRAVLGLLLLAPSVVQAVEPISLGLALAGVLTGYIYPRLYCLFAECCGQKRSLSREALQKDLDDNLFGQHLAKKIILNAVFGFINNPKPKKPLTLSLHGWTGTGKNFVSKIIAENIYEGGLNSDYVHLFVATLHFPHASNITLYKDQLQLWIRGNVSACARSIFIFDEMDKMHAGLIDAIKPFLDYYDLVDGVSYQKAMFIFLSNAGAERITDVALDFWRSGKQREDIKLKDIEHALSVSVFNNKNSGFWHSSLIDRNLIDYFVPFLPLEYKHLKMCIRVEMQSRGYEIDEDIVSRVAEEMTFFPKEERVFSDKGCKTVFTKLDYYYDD

[9] = target: Torsin-1A (Homo sapiens) (UniProt O14656); test: torsin A mutant lysate binding on microarrays – cell lysate, small-molecule microarray, COS7 lysate, 635/667 nm fluorescence, primary screen (AID 1150); conditions: COS7 hTOR1A mutant lysate, 635 nm fluorescence, higher = more signal;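 also: score pools 667 nm emission and signal to noise measuring lysate protein binding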
[10] = system: Sonic hedgehog protein (Shh); test: Sonic hedgehog microarray binding compounds – biochemical, small-molecule microarray, 635/667 nm fluorescence, primary screen (AID 1151); conditions: 635 nm fluorescence, higher = more signal;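 also: Shh protein binding to compounds spotted on small-molecule microarray slides; score combines spot fluorescence intensity with signal-to-noise across triplicate slides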
[11] = optical density shifts of acrAB sulA E. coli – strain DRC41, OD650, 48 h, E. coli filamentation inducer project, primary screen (AID 1152); conditions: higher = more signal, called active from +8 up or from −8 down;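 also: E. coli MC1000 strain DRC41 lacking acrAB efflux pump and sulA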
[12] = probe aLefty1 binding on compound microarray – biochemical, small-molecule microarray, 635/667 nm fluorescence, primary screen (AID 1153); conditions: higher = more signal;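 also: score merges spot fluorescence with signal-to-noise ratio from the scanned slide images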
[13] = plasmodial surface anion channel blockers, osmotic lysis – cell-based, P. falciparum Indochina, OD700, 1 h, primary screen (AID 1154); conditions: P. falciparum Indochina infected RBC osmotic lysis, higher = more signal, called active from +8 up or from −8 down
[14] = plasmodial surface anion channel blockers, osmotic lysis – cell-based, P. falciparum Indochina, OD700, 2 h, primary screen (AID 1155);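 also: lysis reports solute entry through the parasite surface anion channel PSAC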; conditions: P. falciparum Indochina infected erythrocytes, higher = more signal, called active from +8 up or from −8 down
[15] = changes in parasitized red cell lysis, either direction – P. falciparum Indochina, OD700, 3 h, PSAC antagonist project, primary screen (AID 1156); conditions: P. falciparum-infected erythrocytes, osmotic lysis, higher = more signal, called active from +8 up or from −8 down
[16] = plasmodial surface anion channel blockers, osmotic lysis – cell-based, P. falciparum Indochina, OD700, 18 h, primary screen (AID 1157); conditions: P. falciparum Indochina infected erythrocytes, osmotic lysis OD700, 18 h; higher = more signal, called active from +8 up or from −8 down
[17] = S6 kinase pathway phospho-S6 level changes – cell-based, A549, cytoblot, luminescence, serum-stimulated, primary screen (AID 1158); conditions: 5 h, higher = more signal;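 also: serum-stimulated A549 lung adenocarcinoma cells; signal is phosphorylated S6 detected by cytoblot immunostaining with HRP secondary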
[18] = target: NADPH oxidase 2 (Homo sapiens) (UniProt P04839); test: compounds shifting NOX2 Amplex Red fluorescence – cell-based, HEK293-NOX2, PMA-stimulated, NOX inhibitor project, primary screen (AID 1159); conditions: 45 min, higher = more signal, called active from +8 up or from −8 down; also: test concentration not given here
NADPH oxidase 2 (Homo sapiens), sequence (P04839 whole entry, looked up): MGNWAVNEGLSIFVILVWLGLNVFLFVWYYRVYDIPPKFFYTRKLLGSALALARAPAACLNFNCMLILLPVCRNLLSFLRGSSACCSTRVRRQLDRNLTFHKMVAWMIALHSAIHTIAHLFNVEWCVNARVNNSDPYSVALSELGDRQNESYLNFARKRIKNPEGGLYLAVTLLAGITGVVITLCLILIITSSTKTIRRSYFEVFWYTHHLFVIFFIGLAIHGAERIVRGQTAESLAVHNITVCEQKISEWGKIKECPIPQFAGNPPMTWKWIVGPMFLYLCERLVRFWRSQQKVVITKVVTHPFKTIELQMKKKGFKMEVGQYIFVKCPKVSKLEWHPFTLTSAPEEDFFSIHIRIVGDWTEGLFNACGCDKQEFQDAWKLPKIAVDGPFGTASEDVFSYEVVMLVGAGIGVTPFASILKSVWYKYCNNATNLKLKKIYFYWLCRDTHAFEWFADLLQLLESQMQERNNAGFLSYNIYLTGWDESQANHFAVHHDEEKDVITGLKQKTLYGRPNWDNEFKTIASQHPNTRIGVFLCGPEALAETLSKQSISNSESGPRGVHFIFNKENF

[19] = target: NADPH oxidase 4 (Homo sapiens) (UniProt Q9NPH5); test: compounds shifting NOX4 Amplex Red fluorescence – cell-based, HEK293-NOX4, tetracycline-induced, NOX inhibitor project, primary screen (AID 1160); conditions: HEK293-NOX4, Amplex Red H2O2 fluorescence, 45 min; higher = more signal, called active from +8 up or from −8 down
NADPH oxidase 4 (Homo sapiens), sequence (Q9NPH5 whole entry, looked up): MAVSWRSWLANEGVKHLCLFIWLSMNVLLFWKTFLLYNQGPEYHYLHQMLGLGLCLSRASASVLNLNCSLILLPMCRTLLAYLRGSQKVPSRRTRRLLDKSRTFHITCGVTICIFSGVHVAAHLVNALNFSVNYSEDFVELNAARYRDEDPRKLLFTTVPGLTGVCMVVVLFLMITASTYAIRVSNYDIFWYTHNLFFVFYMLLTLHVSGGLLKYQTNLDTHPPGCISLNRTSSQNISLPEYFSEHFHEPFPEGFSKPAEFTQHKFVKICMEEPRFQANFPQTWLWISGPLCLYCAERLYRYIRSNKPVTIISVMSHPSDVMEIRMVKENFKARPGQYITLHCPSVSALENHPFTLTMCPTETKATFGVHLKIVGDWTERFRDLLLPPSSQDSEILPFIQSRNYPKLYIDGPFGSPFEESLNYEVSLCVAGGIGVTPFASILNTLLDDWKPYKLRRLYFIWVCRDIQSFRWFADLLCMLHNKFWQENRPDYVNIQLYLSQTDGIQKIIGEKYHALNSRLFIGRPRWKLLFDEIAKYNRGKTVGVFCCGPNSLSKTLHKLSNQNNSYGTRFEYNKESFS

[20] = target: NADPH oxidase 5 (Homo sapiens) (UniProt Q96PH1); test: compounds shifting NOX5 Amplex Red fluorescence – cell-based, HEK293-NOX5, NOX inhibitor project, primary screen (AID 1161); conditions: HEK293-NOX5, ionomycin, 45 min, higher = more signal
NADPH oxidase 5 (Homo sapiens), sequence (Q96PH1 whole entry, looked up): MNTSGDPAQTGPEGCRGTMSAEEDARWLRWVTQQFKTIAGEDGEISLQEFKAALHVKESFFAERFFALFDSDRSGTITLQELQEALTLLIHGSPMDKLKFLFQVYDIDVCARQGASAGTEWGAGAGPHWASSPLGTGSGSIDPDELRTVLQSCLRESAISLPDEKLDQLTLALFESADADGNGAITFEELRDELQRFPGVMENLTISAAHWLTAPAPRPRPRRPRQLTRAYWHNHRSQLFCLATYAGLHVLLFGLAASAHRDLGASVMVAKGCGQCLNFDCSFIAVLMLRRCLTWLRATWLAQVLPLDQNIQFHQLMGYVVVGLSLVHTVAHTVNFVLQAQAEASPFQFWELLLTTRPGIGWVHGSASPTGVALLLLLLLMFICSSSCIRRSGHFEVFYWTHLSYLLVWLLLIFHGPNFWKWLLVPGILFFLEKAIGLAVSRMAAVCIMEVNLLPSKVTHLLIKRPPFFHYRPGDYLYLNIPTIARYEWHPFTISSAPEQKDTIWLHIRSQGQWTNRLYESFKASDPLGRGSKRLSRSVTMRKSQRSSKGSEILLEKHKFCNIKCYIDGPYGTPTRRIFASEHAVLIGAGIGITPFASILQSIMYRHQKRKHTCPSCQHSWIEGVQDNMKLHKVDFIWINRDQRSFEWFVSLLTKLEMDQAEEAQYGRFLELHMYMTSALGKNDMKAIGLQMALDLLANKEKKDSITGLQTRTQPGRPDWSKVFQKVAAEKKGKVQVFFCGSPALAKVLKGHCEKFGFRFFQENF

SMILES	composite z-score [1]	z-score [2]	z-score [3]	z-score [4]	z-score [5]	composite z-score [6]	composite z-score [7]	composite z-score [8]	composite z-score [9]	composite z-score [10]	z-score [11]	composite z-score [12]	z-score [13]	z-score [14]	z-score [15]	z-score [16]	z-score [17]	z-score [18]	z-score [19]	z-score [20]
COCCCNC(=O)[C@@]1(CCS(=O)(=O)c2ccccc2)COC(c2ccc(OCCCO)cc2)=N1	0.612	-0.0036 (inactive)	0.86 (inactive)	0.918 (inactive)	-0.387 (inactive)	2.53	0.271	1.29	1.49	-0.334	1.08 (inactive)	0.87	29.2 (active)	24.6 (active)	0.764 (inactive)	4.31 (inactive)	-0.131	-0.556 (inactive)	0.25 (inactive)	0.0637
CC(C)N1C(=O)c2ccccc2[C@@H](C(=O)NCC(F)(F)F)[C@@H]1c1ccc(CO)cc1	-0.167	0.837 (inactive)	1.03 (inactive)	0.145 (inactive)	0.557 (inactive)	-0.268	-0.152	-0.0705	-1.02	0.119	-0.234 (inactive)	0.0376	2.15 (inactive)	0.336 (inactive)	0.181 (inactive)	-0.0376 (inactive)	-0.165	0.74 (inactive)	0.912 (inactive)	-1.21
CCOC(=O)C1=CCC(c2cc3ccccc3[nH]2)N(CCN2CC(C(=O)OCC)=CCC2c2cc3ccccc3[nH]2)C1 (stereo not given)	0.125	-1.74 (inactive)	-1.85 (inactive)	-0.275 (inactive)	-0.684 (inactive)	0.428	0.162	0.0418	0.104	0.54	-0.889 (inactive)	0.379	4.01 (inactive)	1.41 (inactive)	2.42 (inactive)	1.03 (inactive)	1.56	-0.756 (inactive)	-0.315 (inactive)	-0.307
COc1ccc([Si](C)(C)[C@H]2[C@H](CC(=O)N3Cc4ccccc4C[C@H]3CO)O[C@@]3(C(=O)N(C)c4ccccc43)[C@@H]2C)cc1	0.26	-7.33 (inactive)	0.458 (inactive)	5.61 (inactive)	-1.92 (inactive)	0.783	0.0342	1.28	1.91	2.07	-0.614 (inactive)	0.384	13.2 (active)	1.16 (inactive)	2.37 (inactive)	-0.925 (inactive)	0.867	-3.27 (inactive)	-1.45 (inactive)	-1.91
O=C(NCCN1CCOCC1)[C@@H]1c2ccccc2C(=O)N(Cc2ccccc2C(F)(F)F)[C@H]1c1ccc(CO)cc1	-0.316	-0.0154 (inactive)	0.151 (inactive)	0.324 (inactive)	-1.32 (inactive)	-1.12	-0.224	-0.691	0.0912	-0.112	0.736 (inactive)	-0.418	2.76 (inactive)	-0.191 (inactive)	1.15 (inactive)	0.158 (inactive)	-0.328	0.523 (inactive)	0.484 (inactive)	0.772
COc1ccccc1CN1C(=O)c2ccccc2[C@](Cc2ccccc2I)(C(=O)NCC(C)C)[C@@H]1c1ccc(CO)cc1	0.0108	-2.13 (inactive)	0.584 (inactive)	0.0279 (inactive)	-0.542 (inactive)	-0.738	0.126	-0.0986	-0.61	0.034	2.48 (inactive)	0.19	4.68 (inactive)	1.44 (inactive)	2.61 (inactive)	0.745 (inactive)	0.276	-0.943 (inactive)	0.928 (inactive)	-0.234
CCCN1C(=O)[C@]2(CCC(=O)OC(C)(C)C)N=C(c3ccc(OCCCO)cc3)O[C@@H]2c2ccccc21	0.456	-4.35 (inactive)	-0.543 (inactive)	0.512 (inactive)	-1.44 (inactive)	-0.374	0.173	1.51	0.111	1.7	0.239 (inactive)	0.26	34.1 (active)	36.8 (active)	2.57 (inactive)	8.76 (active)	-0.0347	-3.07 (inactive)	-0.483 (inactive)	-1.51
CO[C@H]1O[C@H](CO)[C@@H](OC(=O)Nc2ccccc2-c2ccccc2)[C@H](OC(=O)Nc2ccccc2)[C@H]1OC(=O)Nc1ccccc1	1.32	-3.8 (inactive)	-0.589 (inactive)	-0.254 (inactive)	-2.07 (inactive)	0.29	0.122	0.616	1.6	1.1	0.299 (inactive)	0.0405	2.62 (inactive)	0.772 (inactive)	0.375 (inactive)	0.521 (inactive)	0.144	-1.62 (inactive)	-1.72 (inactive)	-1.4
O=C1C[C@@](C(=O)NC2CC2)(c2ccc([N+](=O)[O-])cc2)[C@@H](c2ccc(CO)cc2)N1C1CCCCC1	0.755	-5.6 (inactive)	-2.4 (inactive)	0.118 (inactive)	-0.0595 (inactive)	-0.124	-0.212	-0.204	0.466	2.18	1.25 (inactive)	0.345	1.97 (inactive)	-0.0047 (inactive)	0.736 (inactive)	-0.115 (inactive)	3.97	-1.06 (inactive)	-3.7 (inactive)	-5.08
O=C(NCc1ccccc1)[C@@H]1c2ccccc2C(=O)N(Cc2cc(C(F)(F)F)cc(C(F)(F)F)c2)[C@H]1c1ccc(CO)cc1	0.145	-1.69 (inactive)	-1.69 (inactive)	0.0387 (inactive)	0.119 (inactive)	0.556	-0.0405	-0.137	0.759	1.93	-0.0343 (inactive)	0.0004	2.87 (inactive)	0.55 (inactive)	2.48 (inactive)	0.352 (inactive)	-0.0959	0.736 (inactive)	0.284 (inactive)	1.52
C=C(CCCC)/C(=C/C[C@H](OC(=O)c1ccncc1)c1ccccc1OCCO)c1cc(C(=O)OC)ccc1OC	-0.0692	-1.78 (inactive)	-0.402 (inactive)	11.4 (active)	0.179 (inactive)	0.396	0.0391	0.0152	0.369	1.43	0.0839 (inactive)	0.165	23.6 (active)	6.35 (inactive)	3.84 (inactive)	1.44 (inactive)	-0.166	0.559 (inactive)	-0.48 (inactive)	-1.67
CCCc1cc2c(n1CCc1ccc(Cl)cc1)C(C)C1CN(C(=O)c3ccccc3)C(C)(C(=O)OC)C21 (stereo not given)	0.689	-3.68 (inactive)	0.188 (inactive)	1.16 (inactive)	4.57 (inactive)	1.93	-0.0736	-0.103	0.947	-0.264	-2.41 (inactive)	0.268	2.24 (inactive)	0.322 (inactive)	2.8 (inactive)	0.347 (inactive)	0.0928	-2.06 (inactive)	-7.6 (inactive)	-5.16
CCC(CC)C(O)C1C=CC2C(=O)N(c3ccccc3)C(=O)C2N1Nc1ccccc1F (stereo not given)	0.0501	-1.14 (inactive)	-0.615 (inactive)	-0.62 (inactive)	0.492 (inactive)	0.292	-0.0044	0.838	0.597	-0.455	-0.372 (inactive)	0.0315	0.834 (inactive)	0.412 (inactive)	0.164 (inactive)	0.584 (inactive)	-0.364	0.223 (inactive)	-0.0786 (inactive)	-0.39
[N-]=[N+]=Nc1ccccc1[C@H]1OC(c2ccc(OCCCO)cc2)=N[C@@]1(Cc1ccccc1)C(=O)NCC(O)CO (stereo not given in full)	0.96	-2.87 (inactive)	-0.48 (inactive)	-1.49 (inactive)	-1.2 (inactive)	0.211	0.121	0.36	0.807	-1.32	0.348 (inactive)	0.425	33.6 (active)	30.4 (active)	0.849 (inactive)	8.56 (active)	-0.0737	-0.455 (inactive)	1.67 (inactive)	1.31
C#CCN1[C@@H](Cc2ccccc2)C(=O)O[C@H](Cc2ccccc2)[C@@H]1/C=C/C1CC1	-0.0041	-3.05 (inactive)	1.18 (inactive)	2.12 (inactive)	-0.0861 (inactive)	-0.497	-0.0763	0.459	0.84	0.482	0.827 (inactive)	-0.103	-0.396 (inactive)	0.317 (inactive)	-0.199 (inactive)	-0.48 (inactive)	-0.328	-0.279 (inactive)	-0.284 (inactive)	-2.19
C[C@@H]1NC(=O)C([C@@H](C)OCc2ccccc2)NC(=O)[C@@]23C(=O)N[C@@H](Cc4ccccc4)C2[C@H](C)[C@@]2(C)O[C@H]2C3/C=C/C/C=C\CNC1=O (stereo not given in full)	0.0076	-0.371 (inactive)	0.571 (inactive)	-0.507 (inactive)	0.428 (inactive)	-1.07	-0.25	0.0772	0.0936	1.12	-0.999 (inactive)	-0.147	2.36 (inactive)	-0.169 (inactive)	0.604 (inactive)	0.182 (inactive)	-0.093	0.715 (inactive)	-0.942 (inactive)	0.467
